The values below come from the antibiotic and cytotoxicity screens of Wong et al. (2023).

Hit rate of the full screen: of about 39,000 compounds, about 1,500 (3.8%) were called active. Only a selection was taken, and actives are over-represented in it overall.

This assay relates to HSkMC (human skeletal muscle cells). Kind of assay: cytotoxicity call (relative viability < 0.9). The conditions noted are these: 10 µM.
Take `COc1ccc(NC(=O)Nc2ccc3c(c2)C(=O)N([C@@H](C)CO)C[C@H](C)[C@@H](CN(C)CC2CCCCC2)O3)cc1`: the cytotoxicity call was “inactive”.

In the case of `C[C@@H]1CCCCO[C@@H](CN(C)Cc2ccc(C(F)(F)F)cc2)[C@H](C)CN([C@H](C)CO)C(=O)c2cc(NC(=O)NC3CCCCC3)ccc2O1`, the cytotoxicity call is “inactive”.

Regarding `C[C@@H]1CN([C@@H](C)CO)C(=O)Cc2cc(NC(=O)Nc3ccc(F)cc3)ccc2O[C@H]1CN(C)Cc1ccc(-c2ccccc2)cc1`, the cytotoxicity call was “inactive”.

Regarding `C[C@H](CO)N1C[C@H](C)[C@H](CN(C)Cc2cccc(C(F)(F)F)c2)Oc2ncc(/C=C/c3ccccc3)cc2C1=O`, the cytotoxicity call was “active”.

Consider `COc1ccc(S(=O)(=O)Nc2ccc3c(c2)CC(=O)N([C@H](C)CO)C[C@@H](C)[C@H](CN(C)Cc2ccc(Oc4ccccc4)cc2)O3)cc1`, for which the cytotoxicity call was “active”.

Consider `CCOC(=O)c1c(CN2CCN(c3ccccc3)CC2)n(-c2ccccc2)c2cc(Br)c(O)cc12`, for which the cytotoxicity call is “active”.

As to `C[C@@H]1CN([C@@H](C)CO)C(=O)c2cccc(NS(=O)(=O)c3ccc(F)cc3)c2O[C@H]1CN(C)S(=O)(=O)c1cccs1`, the cytotoxicity call was “inactive”.

`C[C@@H]1CN([C@H](C)CO)C(=O)c2cccc(NC(=O)C3CCOCC3)c2O[C@@H]1CN(C)Cc1ccc2c(c1)OCO2`: the cytotoxicity call is “inactive”.

As for `C=CC[C@@H](CC(=O)N(CCO)Cc1ccccc1)C(=O)N[C@H](COC(=O)[C@@H](CC=C)Cc1ccc(F)cc1)Cc1c[nH]c2ccccc12`, the cytotoxicity call is “active”.

Regarding `C[C@@H]1CN([C@H](C)CO)C(=O)c2cccc(NC(=O)Nc3ccc4c(c3)OCO4)c2O[C@H]1CN(C)Cc1ccc(Oc2ccccc2)cc1`, the cytotoxicity call is “active”.

Consider `C=C/C=C/[C@@H]1C(=C)CN([C@@H](Cc2ccccc2)C(=O)OC)[C@H]1[C@@H](O)CCn1cc(CCC(=O)NO)nn1`, for which the cytotoxicity call was “inactive”.

On to `Cc1ccc(NC(=O)c2ccc(CN3CCN(C)CC3)cc2)cc1Nc1nccc(-c2cccnc2)n1`, for which the cytotoxicity call was “inactive”.

Turning to `C[C@@H]1CN([C@H](C)CO)C(=O)c2cccc(NC(=O)CCCCCC(=O)Nc3ccccc3N)c2O[C@H]1CN(C)CC1CCCCC1`, the cytotoxicity call is “inactive”.

As for `COc1cccc(S(=O)(=O)N(C)C[C@@H]2Oc3ncc(C#CCN(C)C)cc3C(=O)N([C@H](C)CO)C[C@@H]2C)c1`, the cytotoxicity call was “inactive”.

Regarding `C[C@@H]1CCCCO[C@H](CN(C)Cc2ccc(C(F)(F)F)cc2)[C@H](C)CN([C@@H](C)CO)C(=O)c2cc(NC(=O)CCC(F)(F)F)ccc2O1`, the cytotoxicity call was “inactive”.

`O=C1CCCNc2ccc(Cl)cc21`: the cytotoxicity call was “inactive”.

On to `C[C@@H]1CN([C@@H](C)CO)C(=O)Cc2cc(NC(=O)Nc3ccc4c(c3)OCO4)ccc2O[C@H]1CN(C)Cc1ccc(Oc2ccccc2)cc1`, for which the cytotoxicity call was “inactive”.

For the molecule `C/C=C/COc1nc2c(c(=O)n(C)c(=O)n2C)n1C`, the cytotoxicity call is “inactive”.

Regarding `COc1ccc(CN(C)C[C@H]2OCCCC[C@@H](C)Oc3ccc(NC(=O)Nc4cccc5ccccc45)cc3C(=O)N([C@H](C)CO)C[C@H]2C)cc1`, the cytotoxicity call was “inactive”.

As to `C[C@@H]1CCCCO[C@@H](CN(C)Cc2ccc(C(F)(F)F)cc2)[C@H](C)CN([C@H](C)CO)C(=O)c2cc(NC(=O)Cc3ccccc3)ccc2O1`, the cytotoxicity call was “active”.

In the case of `C=CC[C@@H](CC(=O)N[C@H](CO)Cc1ccccc1)C(=O)NC[C@@H](OC(=O)[C@@H](CC=C)Cc1ccc(F)cc1)c1ccccc1`, the cytotoxicity call is “inactive”.

As to `COCC(=O)N1C[C@@H](C)[C@@H](OC)CN(C)C(=O)c2ccc(NC(=O)Nc3cccc(F)c3)cc2OC[C@@H]1C`, the cytotoxicity call was “inactive”.

With `COc1ccc([C@H]([C@H](Cc2ccccc2)OC(C)=O)N(CC#C[C@@H](O)c2ccccc2)[C@@H](Cc2ccccc2)C(OC)OC)cc1`, the cytotoxicity call is “inactive”.

Turning to `COc1ccc(NC(=O)N(C)C[C@@H]2Oc3ccc(NC(=O)Nc4cccc5ccccc45)cc3C(=O)N([C@H](C)CO)C[C@@H]2C)cc1`, the cytotoxicity call was “inactive”.

`O=C(C[C@@H]1CC[C@H]2[C@@H](COC[C@@H](O)CN2C(=O)c2ccc3c(c2)OCO3)O1)NCCN1CCCCC1`: the cytotoxicity call is “inactive”.

Take `CC(/C=C/C(=O)NO)=C\c1cccc(OC[C@@H]2[C@H]3C[C@H]4c5[nH]c6ccccc6c5CCN4C[C@@H]3CC[C@@H]2O)c1`: the cytotoxicity call is “inactive”.

Consider `Cc1noc(C)c1NC(=O)Nc1cccc2c1O[C@@H](CN(C)C(=O)NC(C)C)[C@H](C)CN([C@@H](C)CO)C2=O`, for which the cytotoxicity call is “inactive”.

Turning to `C[C@@H]1CN([C@H](C)CO)C(=O)Cc2cc(NC(=O)Cc3cn(C)c4ccccc34)ccc2O[C@@H]1CN(C)Cc1ccc(C(=O)Nc2ccccc2N)cc1`, the cytotoxicity call was “inactive”.

In the case of `C[C@@H]1CN([C@H](C)CO)C(=O)c2cccc(NC(=O)Nc3ccc(F)cc3)c2O[C@@H]1CN(C)CC1CCCCC1`, the cytotoxicity call is “inactive”.

Turning to `CC(C)NC(=O)N(C)C[C@@H]1Oc2ccc(NC(=O)CCN3CCOCC3)cc2CC(=O)N([C@@H](C)CO)C[C@@H]1C`, the cytotoxicity call was “inactive”.

In the case of `C[C@@H]1CN([C@H](C)CO)C(=O)Cc2cc(NC(=O)CCN3CCOCC3)ccc2O[C@@H]1CN(C)C(=O)Nc1ccccc1`, the cytotoxicity call was “inactive”.

Consider `CCN(CC)c1ccnc([C@H]2COCCN2)n1`, for which the cytotoxicity call was “inactive”.

For `C[C@H]1CN([C@@H](C)CO)C(=O)c2cc(NC(=O)Nc3ccc(F)cc3)ccc2O[C@H]1CN(C)Cc1ccc(Oc2ccccc2)cc1`, the cytotoxicity call was “inactive”.

`C[C@H]1CN([C@@H](C)CO)S(=O)(=O)c2ccc(-c3cccnc3)cc2O[C@@H]1CN(C)CC1CCOCC1`: the cytotoxicity call was “inactive”.

On to `C[C@@H]1CN([C@@H](C)CO)C(=O)c2cc(NC(=O)Nc3ccc4c(c3)OCO4)ccc2O[C@H]1CN(C)C(=O)Nc1ccc(C(F)(F)F)cc1`, for which the cytotoxicity call is “inactive”.

On to `C[C@@H]1CN([C@H](C)CO)C(=O)c2cc(NC(=O)Nc3ccc(C(F)(F)F)cc3)ccc2O[C@@H](C)CCCCO[C@@H]1CN(C)C(=O)NC1CCCCC1`, for which the cytotoxicity call is “inactive”.

For `O=C(C[C@@H]1CC[C@H]2[C@@H](COC[C@H](O)CN2C(=O)c2cccnc2)O1)NCc1ccc(-c2ccccc2)cc1`, the cytotoxicity call is “inactive”.

In the case of `CN(C)CC(=O)N1[C@@H]2Cn3c(ccc(-c4ccccc4)c3=O)[C@H]1[C@@H](C(=O)N1CCOCC1)[C@@H]2CO`, the cytotoxicity call is “inactive”.

For the molecule `COc1ccc(NC(=O)Nc2cccc3c2O[C@H](CN(C)C(=O)Nc2cccc4ccccc24)[C@H](C)CN([C@H](C)CO)C3=O)cc1`, the cytotoxicity call is “inactive”.
